Screening data from PubChem.
BAZ2B block – BAZ2B (human) inhibition | Q9UIF8 | AlphaScreen BAZ2B-H3K14Ac peptide displacement | Potency, µM (highest dose often 114 µM), most hits filed as inhibitors | 360,000 tested, 4.4% active | AID 504333; also: nearly all actives have a fitted effect of over 60% in size
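AlphaScreen displacement of biotin-H3(5-23)K14Ac peptide (50 nM final) from BAZ2B (50 nM final) in PBS pH 7.4, 0.01% Tween-20; complex preformed 30 min RT, then compounds (top 110 uM) 30 min RT, beads 20 min dark.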
JMJD2A Tudor – inhibitors of human JMJD2A Tudor domain. Potency, µM (doses to about 114 µM), actives largely listed as inhibitors. AlphaScreen JMJD2A-Tudor / H3K4me3 peptide binding. AID 504339. 390,000 tested, 4.4% active. O75164; also: nearly all actives have a fitted effect of over 50% in size
Target sequence (O75164 whole entry, looked up, the tested form may be a part): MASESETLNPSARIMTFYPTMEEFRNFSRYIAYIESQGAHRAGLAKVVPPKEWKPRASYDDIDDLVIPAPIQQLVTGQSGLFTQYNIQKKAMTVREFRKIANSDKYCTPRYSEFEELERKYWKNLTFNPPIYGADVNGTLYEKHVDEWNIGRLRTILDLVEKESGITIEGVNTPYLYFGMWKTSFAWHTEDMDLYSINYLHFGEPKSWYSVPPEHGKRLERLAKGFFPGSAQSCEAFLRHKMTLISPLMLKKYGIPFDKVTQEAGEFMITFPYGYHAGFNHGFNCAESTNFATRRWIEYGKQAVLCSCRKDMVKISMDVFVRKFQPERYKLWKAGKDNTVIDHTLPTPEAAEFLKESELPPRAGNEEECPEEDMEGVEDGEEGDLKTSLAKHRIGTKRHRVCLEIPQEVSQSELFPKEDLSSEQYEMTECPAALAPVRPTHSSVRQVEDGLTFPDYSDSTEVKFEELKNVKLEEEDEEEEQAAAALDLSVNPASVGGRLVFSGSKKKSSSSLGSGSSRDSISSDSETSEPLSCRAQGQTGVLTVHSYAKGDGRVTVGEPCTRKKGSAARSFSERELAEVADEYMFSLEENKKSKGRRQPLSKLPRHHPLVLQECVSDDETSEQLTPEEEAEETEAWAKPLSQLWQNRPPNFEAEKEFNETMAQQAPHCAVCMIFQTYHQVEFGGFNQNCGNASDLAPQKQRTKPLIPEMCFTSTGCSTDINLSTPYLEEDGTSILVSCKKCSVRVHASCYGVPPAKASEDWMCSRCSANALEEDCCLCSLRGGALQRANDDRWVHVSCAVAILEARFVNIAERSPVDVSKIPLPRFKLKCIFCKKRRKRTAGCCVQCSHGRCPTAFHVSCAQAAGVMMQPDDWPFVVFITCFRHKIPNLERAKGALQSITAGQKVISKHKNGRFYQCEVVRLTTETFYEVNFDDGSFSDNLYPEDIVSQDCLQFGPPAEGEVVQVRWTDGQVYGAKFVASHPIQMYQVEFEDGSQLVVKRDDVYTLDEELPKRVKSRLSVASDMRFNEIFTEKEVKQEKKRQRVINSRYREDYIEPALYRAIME
HP1b chromo inh – inhibitors of HP1-beta chromodomain binding to methylated histone tails; AlphaScreen HP1-beta / biotin-H3K9me3 peptide binding; Potency, µM (series often up to 114 µM), hits mostly inhibitors; 390,000 tested, 0.56% active; AID 540317; P83916; also: nearly all actives have a fitted effect of over 70% in size
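Compound inhibition of the preformed complex between 50 nM HP1-beta and 50 nM biotinylated H3K9me3 peptide was read by AlphaScreen. Buffer was PBS pH 7.4 with 0.01% Tween-20. Incubations ran 30 min at room temperature, with 10 ug/mL donor/acceptor beads.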
Sfp PPTase inh – Sfp phosphopantetheinyl transferase inhibition. Q9F4F7. Biochemical Sfp PPTase activity, qHTS. Potency, µM, hits mostly inhibitors. 310,000 tested, 3.5% active;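 also: the enzyme is Sfp with the accession as filed and its product quenches rhodamine fluorescence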
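Sfp 15 nM + cpd, 15 min RT; start w/ rhodamine-CoA 5 uM, BHQ-2-YbbR 12.5 uM (final); 50 mM Hepes pH 7.6, 10 mM MgCl2, 0.01% NP-40, 0.01% BSA; read 525/598 nm at 0 and 30 min.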
PLK1 PBD inh – blocks phosphopeptide binding to human PLK1 polo-box domain; P53350; Plk1 PBD binding of FITC phosphopeptide, fluorescence polarization; Potency, µM, actives largely listed as inhibitors; 360,000 tested, 2.8% active; also: series mostly up to about 57 µM; nearly all actives have a fitted effect of over 65% in size
G9a inh – inhibitors of human histone lysine methyltransferase G9a | Potency, µM (titrated, usually from 102 µM), actives largely listed as inhibitors | 350,000 tested, 8.8% active | Q96KQ7 | G9a H3K9 monomethylation, AlphaScreen, 2 h; also: nearly all actives have a fitted effect of over 75% in size
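G9a (20 nM) preincubated 15 min RT with compounds, then 500 nM biotinylated H3K9 peptide and 20 uM SAM added; 2 h RT reaction. Monomethyl-H3K9 product detected by AlphaScreen with anti-H3K9me1 antibody, streptavidin donor and anti-rabbit IgG acceptor beads.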
Numbers stand for hits; – = inactive; ? = inconclusive; · = no result shown; [ ] = remark or other dose. A selection: hits, their analogues and other compounds. The true share with any hit is near 12%. Calls follow the shape of the dose curve; as a rule, active = well fitted curve in the direction sought with a large enough effect; inconclusive = small, poorly fitted or top-dose-only effect, or another doubt; inactive = no such curve, though single readings can be large; an effect the other way counts as inactive or inconclusive.

SMILES	BAZ2B block	JMJD2A Tudor	HP1b chromo inh	Sfp PPTase inh	PLK1 PBD inh	G9a inh
O=C(CCCSc1nc2ccccc2[nH]1)NC(c1ccccc1)c1ccccc1	–	–	–	–	–	–
Cc1nn(-c2ccccc2)c(C)c1/C=N/n1c(-c2ccc(Cl)cc2)n[nH]c1=S	–	?	–	–	?	5µM
O=C(NNC(=O)c1ccccc1F)c1ccc2nc[nH]c2c1	?	–	–	–	–	–
CN(C)/C=N/c1sc2c(c1C#N)CCCCC2	?	?	?	–	–	?
O=S1(=O)N=C(Oc2ccccc2)c2ccccc21	–	89.1µM	–	–	–	–
O=C(O)c1ccccc1C(=O)NNc1cccc(Cl)n1	–	–	–	–	–	45µM
O=C(CSc1nnc(-c2ccccc2)n1Cc1ccco1)Nc1ccc2c(c1)OCCO2	–	–	–	45µM	–	40µM
CCC(C(=O)NC1CCCC1)n1c2ccccc2c2nc(=O)cc(C)n21 (stereo unspecified)	·	–	–	·	–	·
Fc1ccc(N2CCN(Cc3c[nH]c4ccccc34)CC2)cc1	?	·	·	–	·	–
CCOC(=O)C1(C)Oc2ccccc2C(C(=O)OC)=C1C(=O)OC (stereo unspecified)	·	–	–	–	?	28µM
COc1ccc(CCNCC(O)c2ccccc2)cc1 (stereo unspecified)	56.2µM	5.01µM	–	–	–	14.1µM
CCCOc1cccc(C2C(C(=O)c3ccc(C)o3)=C(O)C(=O)N2c2nc(C)c(C(C)=O)s2)c1 (stereo unspecified)	56µM	–	–	–	?	16µM
Cc1ccc(C2C3=C(CC(C)(C)CC3=O)N=C3c4ccccc4C(=O)C32)cc1 (stereo unspecified)	15.8µM	44.7µM	?	–	–	5.01µM
CCOC(=O)/C(C#N)=C(C)/C=C1\Sc2ccccc2N1CC	–	–	–	–	–	–
Cc1ccc(C)c(N2CCN(C(=O)CCS(=O)(=O)c3ccc4c(c3)CCN4C(=O)C3CC3)CC2)c1	–	–	–	–	–	–
Cc1ccc(O)c(N=Cc2ccc(C)s2)c1	–	–	–	56.2µM	–	–
Cc1nc2ccc(C(=O)N3CCCC(CO)(Cc4ccc(F)cc4F)C3)cc2nc1C (stereo unspecified)	?	–	–	–	–	–[0.0925 µM]
COc1ccc(C)cc1NC(=O)CSc1ccc(-c2ccccn2)nn1	3.5µM	4.5µM	–	–	–	–
COc1cc(/C=C2\SC(=S)N(CCC(=O)Nc3ccc(O)cc3)C2=O)cc(OC)c1OC	–	22µM	–	–	30µM	–
Fc1ccc(-c2csc(=Nc3cccc(C(F)(F)F)c3)n2Cc2ccc3c(c2)OCO3)cc1	?	–	–	·	·	?
COc1cccc(N2CCN(C(=O)c3ccc(NC(=O)c4nsc5ccccc45)cc3)CC2)c1	–	–	–	·	·	–
COc1ccc(-c2cc(=O)oc3cc(OCC(=O)Nc4ccccn4)ccc23)cc1	–	17.8µM	–	–	2.99µM	–
Oc1ccccc1N=Nc1ccccc1O	·	32µM	–	–	–	16µM
FC(F)(F)c1cc(N2CCOCC2)nc(-c2ccccc2)n1	–	?	?	–	27µM	–
Cc1cccc(/C=C(\c2nc3ccccc3[nH]2)S(=O)(=O)c2ccccc2)c1	–	–	–	–	–	–
SMILES	BAZ2B block	JMJD2A Tudor	HP1b chromo inh	Sfp PPTase inh	PLK1 PBD inh	G9a inh
O=C(Oc1ccc(N(C(=O)c2ccncc2)S(=O)(=O)c2ccc(Cl)cc2)cc1)c1ccncc1	–	–	–	–	–	50µM
COP(=O)(c1ccc(N(C)C)cc1)C(O)c1ccccc1 (stereo unspecified)	–	–	–	–	–	–
O=C1c2c(O)cc(O)cc2OC(c2ccc(O)c(O)c2)C1O (stereo unspecified)	·	·	·	–	·	?
COc1ccc(CCNc2oc(COc3ccc(Br)cc3)nc2C#N)cc1OC	?	?	–	–	–	40µM
COc1ccc(NS(=O)(=O)c2ccc(C)c(NC(=O)CNC(=O)c3ccco3)c2)cc1	–	–	–	·	–	–
O=C(CSc1ncccn1)N1CCCc2ccccc21	–	–	–	–	–	–
Cc1cc(/C=N/NC(=O)c2ccc(O)cc2)c(C)n1C1CC1	?	–[11.4 µM]	–	–	19µM	–
CCNC(=S)N=Nc1c(O)n(Cc2ccc(Cl)cc2)c2ccccc12	?	?	?	?	–	?
COc1ccc(NC(=O)/C(Cl)=C(/Cl)S(=O)(=O)Cc2ccccc2)cn1	–	–	–	–	5.3µM	?
O=C(Nc1ccc(Nc2ccccc2)cc1)c1ccccc1	·	?	–	·	–	·
O=C1c2ccccc2C(=O)C1(c1ccccc1)N1CCN(c2cccc(C(F)(F)F)c2)CC1	?	?	–	·	·	10µM
Cc1ccc(S(=O)(=O)N2CN(CC3CCCO3)c3nc4ccccc4nc32)cc1 (stereo unspecified)	–	–	–	–	–	28µM
COc1ccc(CCN(C)CCc2ccc(OC)c(OC)c2)cc1OC	·	–	–	–	–	16µM
CCSc1nsc(SCC)c1C(N)=O	–	–	–	–	–	?
O=C(Cc1cccs1)N/N=C/C=C/c1ccco1	45µM	?	28µM	?	?	40µM
